Results: the supplement of paper PMC11732987, “Enantioselective OTUD7B fragment discovery through chemoproteomics screening and high-throughput optimisation” (Communications Chemistry, 2025)

Legend:
Test in all cases: log2 ratio of Biotin-Ahx-Ub-VS probe labelling (fragment/DMSO); higher = less target engagement (more negative = stronger competition), active = hit call of the paper (q ≤ 0.05, log2 ratio ≤ -1)
Details in all cases: compound concentration: 200 uM; treatment time: 3 h
USP19 = biological target: T1, USP19 (UniProt O94966)
T1 sequence (whole entry): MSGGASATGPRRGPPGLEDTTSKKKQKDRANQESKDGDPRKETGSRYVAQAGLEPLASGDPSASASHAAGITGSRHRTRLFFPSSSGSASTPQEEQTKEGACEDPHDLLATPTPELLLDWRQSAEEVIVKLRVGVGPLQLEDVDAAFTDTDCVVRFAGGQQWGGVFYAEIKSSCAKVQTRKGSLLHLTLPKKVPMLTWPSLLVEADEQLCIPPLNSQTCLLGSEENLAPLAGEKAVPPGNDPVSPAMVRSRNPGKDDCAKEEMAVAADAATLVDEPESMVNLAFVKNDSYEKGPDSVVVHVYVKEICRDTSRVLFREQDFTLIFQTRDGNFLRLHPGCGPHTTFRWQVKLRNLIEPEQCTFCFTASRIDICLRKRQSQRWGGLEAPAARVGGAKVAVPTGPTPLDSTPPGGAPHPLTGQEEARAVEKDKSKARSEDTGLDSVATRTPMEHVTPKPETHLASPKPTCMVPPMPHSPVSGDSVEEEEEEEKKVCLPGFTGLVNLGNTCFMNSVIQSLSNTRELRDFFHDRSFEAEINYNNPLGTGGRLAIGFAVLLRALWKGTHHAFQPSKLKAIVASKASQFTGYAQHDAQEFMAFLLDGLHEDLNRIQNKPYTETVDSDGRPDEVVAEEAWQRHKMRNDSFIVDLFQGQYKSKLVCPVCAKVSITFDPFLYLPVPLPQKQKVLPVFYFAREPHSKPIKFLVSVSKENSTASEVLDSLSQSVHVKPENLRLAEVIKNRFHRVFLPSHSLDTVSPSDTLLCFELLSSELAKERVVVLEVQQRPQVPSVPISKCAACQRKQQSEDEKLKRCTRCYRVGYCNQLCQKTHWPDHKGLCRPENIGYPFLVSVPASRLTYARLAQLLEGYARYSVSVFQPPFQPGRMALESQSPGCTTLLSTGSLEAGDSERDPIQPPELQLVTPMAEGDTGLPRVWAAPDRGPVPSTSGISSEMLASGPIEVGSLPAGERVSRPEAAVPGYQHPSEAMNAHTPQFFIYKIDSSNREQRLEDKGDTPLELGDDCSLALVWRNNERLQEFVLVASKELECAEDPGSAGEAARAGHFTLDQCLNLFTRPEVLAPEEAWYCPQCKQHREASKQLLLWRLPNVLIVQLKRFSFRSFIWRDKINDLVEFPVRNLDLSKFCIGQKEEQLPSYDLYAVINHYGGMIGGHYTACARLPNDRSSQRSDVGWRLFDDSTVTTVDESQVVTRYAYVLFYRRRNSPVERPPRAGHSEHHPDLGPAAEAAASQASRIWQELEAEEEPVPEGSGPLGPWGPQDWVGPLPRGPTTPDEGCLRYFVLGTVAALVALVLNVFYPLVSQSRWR
Method in brief: (§1)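 Average log2 ratios of fragment over vehicle were obtained by unpaired t-test from global-median-normalised Spectronaut label-free quantities. Proteins with ≥2 unique peptides were included. HEK293T lysate (495 µg per sample) was treated in triplicate with fragment at 200 µM or vehicle for 3 h, then with Biotin-Ahx-Ub-VS at 0.5 µM final for 1 h, and labelled DUBs were NeutrAvidin-enriched and run by diaPASEF LC-MS/MS.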

USP24 = USP24 (UniProt Q9UPU5)
Method in brief: as §1

USP25 = biological target: T2, USP25 (UniProt Q9UHP3)
T2 sequence (whole entry): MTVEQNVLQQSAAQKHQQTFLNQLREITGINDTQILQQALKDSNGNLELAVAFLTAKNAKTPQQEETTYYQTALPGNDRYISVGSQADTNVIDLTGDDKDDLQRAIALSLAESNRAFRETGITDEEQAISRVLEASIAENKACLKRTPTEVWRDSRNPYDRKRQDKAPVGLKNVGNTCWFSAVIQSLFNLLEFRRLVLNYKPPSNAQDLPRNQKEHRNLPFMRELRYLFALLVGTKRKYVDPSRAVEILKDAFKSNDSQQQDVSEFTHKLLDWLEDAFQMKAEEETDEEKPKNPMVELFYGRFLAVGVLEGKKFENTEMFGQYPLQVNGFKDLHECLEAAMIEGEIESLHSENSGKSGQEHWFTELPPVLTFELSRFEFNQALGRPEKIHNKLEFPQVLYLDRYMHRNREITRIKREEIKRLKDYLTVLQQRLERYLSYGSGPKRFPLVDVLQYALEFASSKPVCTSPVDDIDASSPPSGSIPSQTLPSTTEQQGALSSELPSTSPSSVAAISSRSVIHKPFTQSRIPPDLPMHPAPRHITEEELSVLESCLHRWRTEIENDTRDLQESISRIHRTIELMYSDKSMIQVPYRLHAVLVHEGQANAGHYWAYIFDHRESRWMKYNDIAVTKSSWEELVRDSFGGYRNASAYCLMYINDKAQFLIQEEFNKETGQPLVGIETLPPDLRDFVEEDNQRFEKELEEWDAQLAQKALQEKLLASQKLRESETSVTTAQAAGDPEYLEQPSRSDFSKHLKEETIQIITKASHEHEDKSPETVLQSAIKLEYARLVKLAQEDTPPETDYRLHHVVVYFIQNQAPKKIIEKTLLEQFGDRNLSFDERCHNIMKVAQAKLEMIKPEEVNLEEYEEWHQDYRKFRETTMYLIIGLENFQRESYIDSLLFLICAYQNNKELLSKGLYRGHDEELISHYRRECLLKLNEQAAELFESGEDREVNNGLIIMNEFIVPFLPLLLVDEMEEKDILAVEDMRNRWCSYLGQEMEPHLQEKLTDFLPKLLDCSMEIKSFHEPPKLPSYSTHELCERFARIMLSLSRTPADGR
Method in brief: as §1

USP28 = biological target: T3, USP28 (UniProt Q96RU2)
T3 sequence (whole entry): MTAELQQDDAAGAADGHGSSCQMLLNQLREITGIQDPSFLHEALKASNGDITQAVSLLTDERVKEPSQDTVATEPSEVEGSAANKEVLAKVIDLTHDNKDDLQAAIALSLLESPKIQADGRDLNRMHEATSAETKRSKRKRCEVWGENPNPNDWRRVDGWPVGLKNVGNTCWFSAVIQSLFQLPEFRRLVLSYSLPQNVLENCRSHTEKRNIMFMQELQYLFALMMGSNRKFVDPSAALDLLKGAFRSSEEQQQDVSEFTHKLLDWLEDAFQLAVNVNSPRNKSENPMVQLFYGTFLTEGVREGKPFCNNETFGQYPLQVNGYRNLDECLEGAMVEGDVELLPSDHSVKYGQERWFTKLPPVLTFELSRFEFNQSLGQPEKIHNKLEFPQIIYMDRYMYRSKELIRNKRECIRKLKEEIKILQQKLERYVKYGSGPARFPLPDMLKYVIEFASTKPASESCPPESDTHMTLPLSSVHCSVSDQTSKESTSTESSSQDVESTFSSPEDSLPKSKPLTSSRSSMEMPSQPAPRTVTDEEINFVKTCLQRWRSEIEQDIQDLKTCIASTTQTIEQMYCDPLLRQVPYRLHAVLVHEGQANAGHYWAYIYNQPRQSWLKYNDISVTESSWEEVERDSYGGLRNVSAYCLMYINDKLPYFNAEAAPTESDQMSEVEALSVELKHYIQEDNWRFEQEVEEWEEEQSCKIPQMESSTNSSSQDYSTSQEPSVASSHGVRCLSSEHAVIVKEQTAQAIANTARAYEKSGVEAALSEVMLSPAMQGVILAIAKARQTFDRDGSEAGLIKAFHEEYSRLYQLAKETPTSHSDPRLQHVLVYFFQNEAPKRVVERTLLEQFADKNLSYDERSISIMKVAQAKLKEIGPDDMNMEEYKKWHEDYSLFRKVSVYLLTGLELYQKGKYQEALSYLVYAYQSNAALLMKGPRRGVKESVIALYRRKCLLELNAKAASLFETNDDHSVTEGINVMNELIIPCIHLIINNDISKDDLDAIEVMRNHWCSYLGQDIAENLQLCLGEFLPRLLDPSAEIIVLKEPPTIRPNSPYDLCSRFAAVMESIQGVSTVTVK
Method in brief: as §1

Measured: log2 ratio of Biotin-Ahx-Ub-VS probe labelling

USP24, sequence (Q9UPU5 whole entry): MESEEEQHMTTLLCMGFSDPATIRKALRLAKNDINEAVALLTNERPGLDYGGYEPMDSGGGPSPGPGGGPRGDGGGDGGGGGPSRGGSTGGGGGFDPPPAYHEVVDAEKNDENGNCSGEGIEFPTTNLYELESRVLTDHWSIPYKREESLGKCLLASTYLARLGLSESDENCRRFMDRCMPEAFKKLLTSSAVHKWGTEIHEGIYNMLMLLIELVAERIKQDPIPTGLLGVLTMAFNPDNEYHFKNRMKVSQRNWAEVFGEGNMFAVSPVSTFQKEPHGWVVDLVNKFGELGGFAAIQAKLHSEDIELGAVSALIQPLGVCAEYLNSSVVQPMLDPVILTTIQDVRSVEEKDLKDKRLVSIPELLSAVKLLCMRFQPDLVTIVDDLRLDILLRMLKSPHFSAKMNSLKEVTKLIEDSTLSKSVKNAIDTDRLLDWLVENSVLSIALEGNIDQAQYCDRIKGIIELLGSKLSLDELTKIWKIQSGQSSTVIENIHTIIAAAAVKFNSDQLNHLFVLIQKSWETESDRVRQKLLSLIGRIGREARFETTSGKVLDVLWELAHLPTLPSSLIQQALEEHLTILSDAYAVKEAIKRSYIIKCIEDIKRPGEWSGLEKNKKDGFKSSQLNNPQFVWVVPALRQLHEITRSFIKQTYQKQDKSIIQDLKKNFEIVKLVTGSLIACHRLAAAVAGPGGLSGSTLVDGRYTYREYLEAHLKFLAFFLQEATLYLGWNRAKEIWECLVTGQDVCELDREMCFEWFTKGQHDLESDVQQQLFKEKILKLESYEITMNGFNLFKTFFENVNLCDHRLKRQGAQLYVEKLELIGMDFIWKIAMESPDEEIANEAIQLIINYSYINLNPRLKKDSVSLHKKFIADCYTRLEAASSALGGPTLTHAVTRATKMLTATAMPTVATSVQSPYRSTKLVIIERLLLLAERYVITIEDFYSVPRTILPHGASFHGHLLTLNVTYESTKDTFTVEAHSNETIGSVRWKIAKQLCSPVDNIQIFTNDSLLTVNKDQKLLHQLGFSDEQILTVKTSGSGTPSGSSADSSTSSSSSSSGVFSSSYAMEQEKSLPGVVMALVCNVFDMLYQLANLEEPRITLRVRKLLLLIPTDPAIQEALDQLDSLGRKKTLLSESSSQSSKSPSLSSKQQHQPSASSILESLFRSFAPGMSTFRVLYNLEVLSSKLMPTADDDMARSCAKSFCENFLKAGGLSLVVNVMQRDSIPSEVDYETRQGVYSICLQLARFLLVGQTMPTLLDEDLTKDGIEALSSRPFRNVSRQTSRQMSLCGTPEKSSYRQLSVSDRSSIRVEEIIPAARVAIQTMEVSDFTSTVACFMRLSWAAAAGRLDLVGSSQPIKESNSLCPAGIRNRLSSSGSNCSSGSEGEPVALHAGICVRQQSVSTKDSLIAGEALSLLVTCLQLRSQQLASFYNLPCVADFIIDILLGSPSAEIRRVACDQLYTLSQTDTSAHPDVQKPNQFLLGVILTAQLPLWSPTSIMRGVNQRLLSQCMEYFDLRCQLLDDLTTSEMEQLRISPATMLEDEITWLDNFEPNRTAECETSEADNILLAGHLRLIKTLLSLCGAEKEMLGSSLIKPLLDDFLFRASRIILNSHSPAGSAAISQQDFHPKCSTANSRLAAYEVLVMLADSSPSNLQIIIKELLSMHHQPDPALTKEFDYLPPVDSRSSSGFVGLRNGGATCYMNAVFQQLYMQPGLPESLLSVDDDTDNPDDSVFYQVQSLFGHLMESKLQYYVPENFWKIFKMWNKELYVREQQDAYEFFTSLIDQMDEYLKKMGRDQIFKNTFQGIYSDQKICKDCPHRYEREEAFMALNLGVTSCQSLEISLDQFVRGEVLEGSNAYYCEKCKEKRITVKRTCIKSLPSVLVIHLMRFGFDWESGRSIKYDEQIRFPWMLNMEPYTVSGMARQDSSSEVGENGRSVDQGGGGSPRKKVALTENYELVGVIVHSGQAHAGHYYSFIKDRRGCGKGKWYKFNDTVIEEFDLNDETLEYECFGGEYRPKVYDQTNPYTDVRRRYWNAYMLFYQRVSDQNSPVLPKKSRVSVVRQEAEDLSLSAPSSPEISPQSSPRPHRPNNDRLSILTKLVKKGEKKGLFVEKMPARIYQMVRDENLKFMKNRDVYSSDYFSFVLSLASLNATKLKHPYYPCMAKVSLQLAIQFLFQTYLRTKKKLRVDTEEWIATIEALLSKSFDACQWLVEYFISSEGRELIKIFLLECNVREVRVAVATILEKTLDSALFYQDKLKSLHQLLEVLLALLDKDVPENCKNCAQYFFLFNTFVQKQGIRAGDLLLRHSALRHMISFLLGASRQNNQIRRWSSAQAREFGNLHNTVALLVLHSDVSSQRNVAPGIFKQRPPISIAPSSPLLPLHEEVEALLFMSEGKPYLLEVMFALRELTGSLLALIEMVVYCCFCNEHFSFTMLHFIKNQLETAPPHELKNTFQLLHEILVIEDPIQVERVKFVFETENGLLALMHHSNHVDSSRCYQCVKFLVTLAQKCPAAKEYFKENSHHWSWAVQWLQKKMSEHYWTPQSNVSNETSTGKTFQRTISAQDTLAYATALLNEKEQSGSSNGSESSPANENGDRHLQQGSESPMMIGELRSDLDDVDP

Cc1cccn2cc(CCNC(=O)CCl)nc12.Cl
inactive: USP19 -0.279 | USP24 -0.29 | USP25 -0.0777 | USP28 -0.334
